# Data reported in PubChem BioAssay (NCI).
# Compounds without any hit were thinned out: in the full panel of roughly 79,000, 15% have a hit. Unmarked numbers belong to inactive results. Activity calls are given as the source filed them. Cut-off read from the data, not from the text of the source: active = growth inhibition above about 70%; inactive = the rest.
# Experiments:
# [1] = NCI Yeast Anticancer Drug Screen. Data for the rad50 strain (AID 155);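 note: 0% = growth of vehicle-only cultures of the same strain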; conditions: S. cerevisiae rad50 strain growth inhibition; at 50.0 µM; hits give high values
# In short: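 Compounds were tested on a yeast strain with an engineered DNA damage repair alteration; the reported value is growth inhibition normalised to vehicle treatment.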
# [2] = NCI Yeast Anticancer Drug Screen. Data for the mec2-1 strain (AID 157); conditions: S. cerevisiae mec2-1 strain, at 50.0 µM, hits give high values
# In short: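 Vehicle-treated cultures served as reference for growth inhibition of compound-exposed mec2-1 yeast.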
# [3] = NCI Yeast Anticancer Drug Screen. Data for the sgs1 mgt1 strain (AID 161);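 note: 0% = growth of cultures given vehicle only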; conditions: S. cerevisiae sgs1 mgt1 strain, at 50.0 µM, hits give high values
# In short: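 Read-out: growth inhibition vs vehicle controls. Cells: mutant yeast strain deficient in DNA damage repair.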
# [4] = NCI Yeast Anticancer Drug Screen. Data for the cln2 rad14 strain (AID 165);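 note: 0% = growth equal to vehicle treated cultures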; conditions: S. cerevisiae cln2 rad14 strain, at 50.0 µM, hits give high values
# In short: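 Each compound was tested on cln2 rad14 yeast. Inhibition of growth was calculated against vehicle-exposed controls.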
# [5] = NCI Yeast Anticancer Drug Screen. Data for the bub3 strain (AID 167); conditions: S. cerevisiae bub3 mutant strain, at 50.0 µM, hits give high values
# In short: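 Growth of a checkpoint-deficient yeast mutant is measured after compound exposure. Values represent inhibition relative to vehicle.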
# [6] = NCI Yeast Anticancer Drug Screen. Data for the mlh1 rad18 strain (AID 175); conditions: S. cerevisiae mlh1 rad18 strain growth inhibition; at 50.0 µM; hits give high values
# In short: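 Vehicle-treated cultures served as the reference for growth inhibition in a yeast strain carrying DNA damage repair alterations exposed to each compound.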
Structure (SMILES),growth inhibition [1],growth inhibition [2],growth inhibition [3],growth inhibition [4],growth inhibition [5],growth inhibition [6]
COC(=O)N/C(C)=N/OCc1ccccc1,1.2%,0.6%,4.3%,8.8%,15%,-11.7%
N#CCc1nn(-c2ccccc2)c2ncn(N)c(=N)c12,-8.45%,-14.8%,-9.6%,-22.2%,6.2%,-12.2%
CCCCCCCSCC(O)COC(c1ccccc1)(c1ccccc1)c1ccccc1 (configuration not stated),-17.5%,-28.6%,-29.6%,-20%,-21.5%,-20.6%
CC(NC(=O)OCc1ccccc1)C(=O)Nc1ccc(C(=O)O)c(O)c1 (configuration not stated),5.55%,-5.1%,11.9%,-9%,45.1%,-10.8%
CCCCN=C1NS(=O)(=O)c2ccccc21,15.5%,-11.5%,13.2%,-8.15%,0%,-0.6%
Cc1cc(Cl)c(Cl)cc1N,-11.6%,-7.2%,5.6%,-9.65%,12.1%,12.4%
N#CCC(=O)N1CCCCC1,-8.3%,-12.1%,9.9%,-3.15%,3.1%,-19.8%
NNC(N)=Nc1cccc2ccccc12,-2.9%,-7.5%,0.35%,15.7%,11.4%,-18.6%
CS(=O)(=O)Nc1nc2ccccc2c(=O)o1,-50.8%,-21.9%,-15.3%,-39.7%,3.75%,4.85%
CC12CCC(c3cn[nH]c31)C2(C)C (configuration not stated),16.1%,20.8%,19.9%,-6.6%,-0.35%,0.7%
Cc1nn(-c2ccccc2)c(=O)n2c1nc1ccccc12,-2%,-9.5%,20.9%,-43.1%,26.8%,11.9%
CN(CCNC(=O)NCCCCCCNC(=O)NCCN(C)c1ccccc1)c1ccccc1,-6%,-44%,-6.7%,-33.2%,3.45%,-5.05%
Fc1ccccc1-c1ccccc1,-26.4%,-1.5%,-13.5%,-37.5%,-10.8%,-11.2%
O=C(O)CC(=O)Nc1cc([N+](=O)[O-])ccc1OCc1ccccc1,-2.95%,3.6%,-1.1%,-14.7%,5.7%,0.85%
O=C(O)CCC12CCC(=O)C=C1NC(=O)CC2 (configuration not stated),1.55%,-4.4%,-7.2%,-1.65%,0.15%,-1.25%
O=S(=O)(O)c1ccccc1/C=N\N=C\c1ccccc1S(=O)(=O)O,10.8%,1.85%,11.7%,17.4%,-6.4%,12.8%
CC(C)(C)c1ccc(-c2nc3ccc(Cl)cc3c(=O)o2)cc1,-26.6%,-24.5%,-7.85%,-48.3%,-17.6%,0.45%
COCCCN1CC(=O)N2Cc3ccccc3CN2C(=O)C1,-9.15%,-13%,-15.2%,-3.6%,2.95%,-4.6%
CSc1ccc(NC(=O)CCc2ccccc2)cc1,7.7%,6.45%,13.2%,-4%,41.5%,24.1%

Structure (SMILES),growth inhibition [1],growth inhibition [2],growth inhibition [3],growth inhibition [4],growth inhibition [5],growth inhibition [6]
NC(=O)C1C=Cc2ccccc21 (configuration not stated),-6.1%,-19.3%,-18.4%,-14.1%,-16.8%,-35.6%
O=C(C/C(=C/c1ccccc1)[N+](=O)[O-])c1ccccc1,99.2% (active),99.2% (active),99.3% (active),98.8% (active),99% (active),98.8% (active)
CSc1nccc(=O)n1C,9.6%,-14.8%,-9.8%,-52.6%,-21.6%,-2.15%
O=CCCC1CCCCC1,4.75%,1.5%,-4.55%,-17.4%,13.1%,-5.7%
Cn1c2c(c(=O)c3c4[nH]c5c(c(=O)c4ccc31)CCCC5)CCCC2,-10.2%,3.7%,-15.1%,-5.65%,-4.95%,3.6%
CSc1nc(C)c(CCOC(C)=O)c(Cl)n1,-18.1%,-19.4%,-16.2%,-0.25%,17.1%,4.25%
COc1ccc(C(=O)c2ccccc2)c(O)c1OC,-12.9%,-5.95%,-2.35%,-0.75%,45.8%,10.3%
C=C(CN(C)C)C(=O)c1ccccc1OC,35.7%,30.1%,44.8%,-25.9%,35.3%,18.8%
COCOc1ccc(-c2ccc(O)cc2)cc1,10.8%,9.95%,0%,-47.2%,18.9%,5.15%
CN(C)C1=NC(NCc2ccccc2)(N(C)C)OC(N(C)C)=N1 (configuration not stated),1.95%,4.9%,0.55%,8.7%,13.7%,15.5%
O=CC(CO)CC(C=O)n1cnc2c(=O)[nH]cnc21 (configuration not stated),-11.2%,-16.1%,-15.2%,2.55%,-9.45%,1.95%
CCOC(=O)c1c[nH]c2c(C(F)(F)F)cccc2c1=O,15.6%,-9.1%,1.55%,8.75%,24.6%,14.6%
N#CC1C(=O)NC(=O)C(C#N)C1c1ccc(Cl)cc1Cl (configuration not stated),38.9%,10.1%,32.6%,22.1%,-3.55%,19.9%
CC(=O)NC(Cc1cc(I)c(OC(C)=O)c(I)c1)C(C)=O (configuration not stated),5.45%,7.1%,0.7%,14.6%,4%,-18.4%
CCC(=O)OC(OC(=O)CC)c1ccc2c(c1)OCO2,-4.6%,0.7%,4.45%,-18.9%,7.75%,-1%
Cc1cc2oc(=O)cc(C(=O)O)c2c(=O)o1,-15.8%,-9.55%,-13.2%,-17.6%,-8.85%,-16.1%
Cc1cc(C)c2[nH]c(=O)c(Br)c(C)c2c1,29.8%,11.8%,34.2%,22.1%,3.85%,19.4%
CCCCCCCCCC(=O)OCC1OC(n2cc(F)c(=O)[nH]c2=O)C(N)C(OC(=O)CCCCCCCCC)C1O (configuration not stated),42.8%,5.6%,17.1%,57.6%,8.85%,8.15%
